Common to all, as to conditions: 72 h
Assay [1] relates to HCC1937. The assay can be described thus: relative cell viability, compound alone, vs DMSO (fraction of DMSO control); higher = less growth inhibition.
The test system of assay [2] is MDA-MB-231. The description is as above.
The subject of assay [3] is HCC1937. The assay is described as follows: relative cell viability, compound + erastin, vs DMSO (fraction of DMSO control); higher = less growth inhibition.
The test system of assay [4] is MDA-MB-231. The description is as above.
For assay [5], the system named is HCC1937. The assay is described as follows: relative cell viability, compound + RSL3, vs DMSO (fraction of DMSO control); higher = less growth inhibition.
Assay [6] deals with MDA-MB-231. The description is as above.

Our source for the relative cell viability values is the supplement of paper PMC9492666.

Each structure is given as a SMILES string. Structures can show the parent of a compound that is named as a salt.
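Wherever relative cell viability, compound + RSL3, vs DMSO is given: breast cancer cell viability read out with the CCK-8 kit after co-treatment of each compound with the ferroptosis inducer RSL3.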
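Wherever relative cell viability, compound + erastin, vs DMSO is given: viability read by CCK-8 kit in 96-well plates, part of a combination screen pairing lipid-metabolism-targeting compounds with erastin.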
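Wherever relative cell viability, compound alone, vs DMSO is given: viability read out with the CCK-8 kit in 96-well plates, screening a set of 303 compounds acting on lipid metabolism targets.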

With `O=C(Oc1ccc([N+](=O)[O-])cc1)N1CCC(C(O)(c2ccc3c(c2)OCO3)c2ccc3c(c2)OCO3)CC1`, the relative cell viability with HCC1937 [1] amounted to 0.911; in the assay with MDA-MB-231 [2] it was 0.901.

Regarding `Cc1c2c(=O)n(-c3ccccc3Cl)[nH]c2cc(=O)n1Cc1ccccn1` + CCOc1ccccc1-n1c(C(C)N2CCN(C(=O)COc3ccc(Cl)cc3)CC2)nc2ccccc2c1=O [erastin], the relative cell viability with HCC1937 [3] stood at 0.72; with MDA-MB-231 [4] it was 0.784.

For the compound `O=C1C=CC[C@@H]2[C@H]3CCCN4CCC[C@@H](CN12)[C@@H]34` [Sophocarpine] + COC(=O)c1ccc([C@H]2c3[nH]c4ccccc4c3C[C@H](C(=O)OC)N2C(=O)CCl)cc1 [RSL3], the results for the relative cell viability in the assay on HCC1937 [5] and in the assay with MDA-MB-231 [6] were 0.621 and 0.502, respectively.

`O=C(CBr)c1ccc(O)cc1` [PTP Inhibitor I] + COC(=O)c1ccc([C@H]2c3[nH]c4ccccc4c3C[C@H](C(=O)OC)N2C(=O)CCl)cc1 [RSL3]: the figures for the relative cell viability with HCC1937 [5] and in the assay on MDA-MB-231 [6] were 0.674 and 0.577, respectively.

Regarding `C/C=C/c1cc(OC)c(OC)cc1OC` [alpha-Asarone], the results for the relative cell viability in the assay with HCC1937 [1] and with MDA-MB-231 [2] were 0.855 and 0.976, respectively.

On to `C[C@@H]1C(=O)O[C@H]2[C@H](O)[C@@]34O[C@@H]5OC(=O)[C@H](O)[C@@]56[C@H](C(C)(C)C)[C@H](O)C(OC3=O)[C@]64[C@@]12O` (stereo not given in full) [Ginkgolide C], for which the relative cell viability in the assay with HCC1937 [1] was found to be 1.15; in the assay with MDA-MB-231 [2], 1.08.

Take `COc1ccc(-n2c(SCCCN3C(=O)c4cccc5cccc(c45)C3=O)nnc2-c2ccncc2)cc1` + CCOc1ccccc1-n1c(C(C)N2CCN(C(=O)COc3ccc(Cl)cc3)CC2)nc2ccccc2c1=O [erastin]: the relative cell viability in the assay with HCC1937 [3] is 0.437; in the assay on MDA-MB-231 [4] it was 0.658.

`CCC1=N[C@H]2C[C@@]3(C(=O)N(OC)c4ccccc43)[C@H]3CC1[C@@H]2CO3` [Humantenmine] + COC(=O)c1ccc([C@H]2c3[nH]c4ccccc4c3C[C@H](C(=O)OC)N2C(=O)CCl)cc1 [RSL3]: the relative cell viability with HCC1937 [5] was determined as 0.585; in the assay on MDA-MB-231 [6], 0.679.

On to `C[C@@]12C[C@@H](c3ccoc3)OC(=O)[C@@H]1CC[C@]1(C)[C@H]2[C@@H]2C=C[C@@]1(O)C(=O)O2` [Columbin] + COC(=O)c1ccc([C@H]2c3[nH]c4ccccc4c3C[C@H](C(=O)OC)N2C(=O)CCl)cc1 [RSL3], for which the relative cell viability turned out to be 0.564 in the assay with HCC1937 [5] and 0.642 with MDA-MB-231 [6].

For `NNC(=O)c1nn(Cc2ccc(Cl)cc2Cl)c2ccccc12` [Adjudin], the relative cell viability in the assay with HCC1937 [1] amounted to 0.767; with MDA-MB-231 [2], 0.757.

For the compound `CCC1=N[C@H]2C[C@@]3(C(=O)N(OC)c4ccccc43)[C@H]3CC1[C@@H]2CO3` [Humantenmine], the relative cell viability in the assay with HCC1937 [1] was found to be 0.922; in the assay with MDA-MB-231 [2], 0.978.

Consider `COc1ccc(CN2CCNCC2)c(OC)c1OC` [Trimetazidine dihydrochloride], for which the values for the relative cell viability in the assay with HCC1937 [1] and in the assay on MDA-MB-231 [2] were 1.09 and 0.823, respectively.

As for `C[C@@]12C[C@@H](c3ccoc3)OC(=O)[C@@H]1CC[C@]1(C)[C@H]2[C@@H]2C=C[C@@]1(O)C(=O)O2` [Columbin] + CCOc1ccccc1-n1c(C(C)N2CCN(C(=O)COc3ccc(Cl)cc3)CC2)nc2ccccc2c1=O [erastin], the relative cell viability in the assay with HCC1937 [3] was 0.607; with MDA-MB-231 [4], 0.688.

On to `C[C@@]12C[C@@H](c3ccoc3)OC(=O)[C@@H]1CC[C@]1(C)[C@H]2[C@@H]2C=C[C@@]1(O)C(=O)O2` [Columbin], for which the relative cell viability in the assay with HCC1937 [1] came out at 0.968; with MDA-MB-231 [2], 1.06.

Take `NC(=O)c1cccc(-c2cccc(OC(=O)NC3CCCCC3)c2)c1` + CCOc1ccccc1-n1c(C(C)N2CCN(C(=O)COc3ccc(Cl)cc3)CC2)nc2ccccc2c1=O [erastin]: the relative cell viability in the assay on HCC1937 [3] stood at 0.756; in the assay with MDA-MB-231 [4], 0.568.

For the compound `C[C@]12CC[C@@H](O)C[C@@H]1CC[C@@H]1[C@@H]2CC[C@]2(C)C(=O)CC[C@@H]12` [Androsterone] + COC(=O)c1ccc([C@H]2c3[nH]c4ccccc4c3C[C@H](C(=O)OC)N2C(=O)CCl)cc1 [RSL3], the relative cell viability with HCC1937 [5] stood at 0.919; in the assay on MDA-MB-231 [6], 0.658.

For `O=C(NCCN1CCC2(CC1)C(=O)NCN2c1ccccc1)c1ccc2ccccc2c1`, the relative cell viability with HCC1937 [1] worked out at 0.491; in the assay with MDA-MB-231 [2], 0.689.

Consider `C[C@@H]1C(=O)O[C@H]2[C@H](O)[C@@]34O[C@@H]5OC(=O)[C@H](O)[C@@]56[C@H](C(C)(C)C)[C@H](O)C(OC3=O)[C@]64[C@@]12O` (stereo not given in full) [Ginkgolide C] + COC(=O)c1ccc([C@H]2c3[nH]c4ccccc4c3C[C@H](C(=O)OC)N2C(=O)CCl)cc1 [RSL3], for which the relative cell viability in the assay with HCC1937 [5] was determined as 0.699; in the assay on MDA-MB-231 [6] it was 0.692.

On to `O=C(Oc1ccc([N+](=O)[O-])cc1)N1CCN(Cc2cccc(Oc3ccccc3)c2)CC1` + COC(=O)c1ccc([C@H]2c3[nH]c4ccccc4c3C[C@H](C(=O)OC)N2C(=O)CCl)cc1 [RSL3], for which the relative cell viability was 0.673 in the assay on HCC1937 [5] and 0.473 in the assay with MDA-MB-231 [6].

For `COc1ccc(CN2CCNCC2)c(OC)c1OC` [Trimetazidine dihydrochloride] + COC(=O)c1ccc([C@H]2c3[nH]c4ccccc4c3C[C@H](C(=O)OC)N2C(=O)CCl)cc1 [RSL3], the relative cell viability stood at 0.782 in the assay on HCC1937 [5] and 0.607 with MDA-MB-231 [6].
